PfHsp40 rescue – rescue of yeast from PfHsp40 toxicity, primary screen, S. cerevisiae, ATP luminescence | S. cerevisiae expressing PfHsp40, growth rescue | growth rescue, % at 12.5 µM | hit rate 0.68% among 340,000; in the data active means growth rescue above about 28%, passing the limit was not always enough;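 further: yeast W303a lacking pdr1 and pdr3 grown in galactose medium; growth measured after three days at 30 °C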
Y pestis TopoI – Yersinia pestis topoisomerase I inhibitors, primary screen, biochemical, cleavage product accumulation, plate reader, single point. DNA topoisomerase I (Yersinia pestis CO92). Y. pestis Topo-I cleavage product accumulation. activity, % at 10 µM. hit rate 0.064% among 360,000. AID 504884, 2011; in the data active means activity above about 50%, passing the limit was not always enough
BJeLR viability – MLPCN primary cell-based screen for lethality selective to Ras in HRASV12 cells; inhibition, % (test concentration not listed); hit rate 0.17% among 300,000; BJeLR (HRASV12) viability, CellTiter-Glo ATP luminescence, 48 h; in the data active means inhibition above about 50%
PrP 5UTR inh – inhibition of PrP 5' UTR reporter expression | cell-based PrP 5' UTR mRNA reporter, plate reader | inhibition, % (test concentration not listed) | hit rate 0.35% among 340,000; in the data active means inhibition above about 52%
CCHF vOTU inh – CCHFV vOTU protease inhibitors, primary screen, biochemical, Pep-AMC substrate, fluorescence; Crimean-Congo hemorrhagic fever virus L polyprotein viral ovarian tumor (vOTU) protease …; inhibition, % at 11.5 µM; hit rate 0.55% among 370,000; AID 651958, 2012; in the data active means inhibition above about 30%
PrPC TRFRET – inhibitors of human cell surface prion protein PrPC, primary screen, cell-based, TR-FRET; AID 720596, 2013; TR-FRET read-out; inhibition, % at 13.8 µM; Major prion protein (Homo sapiens), P04156; hit rate 0.43% among 370,000; in the data active means inhibition above about 24%
Large screens that a line does not name were inactive. This is a sample that favours compounds with a hit; in the whole collection about 2% have one here.

O=C1C=C(O)c2c(O)cc(O)c(O)c2C1=O	PfHsp40 rescue 248
O=C1c2ccccc2NC(c2ccc(-c3ccc(F)cc3)o2)N1O (stereo not drawn)	PfHsp40 rescue 168 (no result: BJeLR viability)
CCN(CC)c1nc(-c2ccccn2)nc(-c2ccccc2)c1C#N	PfHsp40 rescue 71
O=C1CCCc2c1ccc1ccccc21	PfHsp40 rescue 29 (no result: BJeLR viability)
NC(=O)c1c(Br)n(C2OC(CO)C(O)C2O)c2ncnc(N)c12 (stereo not drawn)	none (no result: BJeLR viability)
COc1cc(/C=N/NC(=O)c2cc(-c3cccn3C)n[nH]2)cc(OC)c1OC	none
O=C(N[C@@H](Cc1cccnc1)C(=O)N1CCC[C@H]1C(=O)NC1CCCC1)C1CC1	none (no result: PfHsp40 rescue, Y pestis TopoI, BJeLR viability, PrP 5UTR inh)
O=C1ON=C(c2ccccc2)/C1=C\c1ccco1	none
COC(=O)C(=N/Nc1ccccc1C(=O)OC)/C(C)=N/O	PfHsp40 rescue 137
COc1ccc(NC(=O)/C(Cl)=C(/Cl)S(=O)(=O)Cc2ccc(C)cc2)cn1	PfHsp40 rescue 343 (no result: CCHF vOTU inh, PrPC TRFRET)
CC1CCN(CCCNS(=O)(=O)c2cc3c(cc2Br)CCN3C(=O)C2CC2)CC1	none (no result: PfHsp40 rescue, Y pestis TopoI, BJeLR viability, PrP 5UTR inh)
COc1ccc(C2CC(=O)C3=C(C2)NC(C)=C(C(=O)Nc2ccccc2C)C3c2coc3ccc(C)cc3c2=O)cc1OC (stereo not drawn)	PfHsp40 rescue 63 (no result: BJeLR viability)
COC(=O)[C@]12C[C@H](CC(=O)NCc3cccc(C(F)(F)F)c3)C(=O)N(CCC3=CCCCC3)C1=C[C@H](COCc1ccccc1)O[C@@H]2C	none (no result: PfHsp40 rescue, Y pestis TopoI, BJeLR viability, PrP 5UTR inh)
CCOC(=O)c1sc2nc(CC(=O)OC)nc(NCCN3CCOCC3)c2c1C	none
CCCC[C@H]1C2CC(OC(=O)Nc3cccc(Cl)c3)C(C2)[C@H]2CCCCN21 (stereo partly drawn)	none (no result: PfHsp40 rescue, Y pestis TopoI, BJeLR viability, PrP 5UTR inh)
CN1[C@@H](Cc2ccccc2)COc2cccc(N3CCSCC3)c2S1(=O)=O	none (no result: PfHsp40 rescue, Y pestis TopoI, BJeLR viability, PrP 5UTR inh)
CC(=O)Nc1ccc2c(c1)Cc1cc(N3C(=O)C=CC3=O)ccc1-2	PfHsp40 rescue 668 (no result: BJeLR viability)
CC(=O)NC1CCCCN(C)C1=O (stereo not drawn)	none (no result: PfHsp40 rescue, Y pestis TopoI, BJeLR viability, PrP 5UTR inh)
COc1ccc(OCC(=O)Nc2ccc(C(=O)Nc3ccccc3C(=O)O)cc2)cc1	none
CC1CCN(c2nc(-c3cccnc3)nc3scc(-c4ccccc4)c23)CC1	none
O=C(CC(c1ccccc1)c1ccccc1)Nc1ccc(Cl)cn1	PrPC TRFRET 29
CCOC(=O)c1sc2nc(CC(=O)OC)nc(NCCN(CC)CC)c2c1C	PfHsp40 rescue 74
CC1=[N+](C)c2c(ccc3cccnc23)C1(C)C	CCHF vOTU inh 31 (no result: BJeLR viability)
Cc1cc(Cl)ccc1OC(C)C(=O)Nc1ccc(S(=O)(=O)N2CCOCC2)cc1 (stereo not drawn)	none
Cc1ccc(NS(=O)(=O)c2ccc(NC(=O)CN(c3cc([N+](=O)[O-])ccc3C)S(C)(=O)=O)cc2)c(C)c1	BJeLR viability 65
Cc1ccc(OCc2nnc(SCC(=O)Nc3ccc(S(=O)(=O)Nc4cc(C)nc(C)n4)cc3)n2Cc2ccco2)cc1	none (no result: PfHsp40 rescue, Y pestis TopoI, BJeLR viability, PrP 5UTR inh)
CN(C(=O)c1ccc(NC(=O)Cc2ccc(NC(=O)C3CCN(C(=O)C4CCCC4)CC3)cc2)cc1)C1CC1	PfHsp40 rescue 36 (no result: BJeLR viability)
CC(=O)NCc1ccc(OCCCN2CCC(C(O)(c3ccccc3)c3ccccc3)CC2)cc1	none (no result: PfHsp40 rescue, Y pestis TopoI, BJeLR viability, PrP 5UTR inh)
CCCC(=O)NC(c1ccc(Cl)cc1)c1ccc2cccnc2c1O (stereo not drawn)	PfHsp40 rescue inconclusive
O=C(Cn1cnc2ccccc2c1=O)c1cccs1	PfHsp40 rescue 41
CC(=O)c1c(C)nc2ccc(Br)cc2c1-c1ccccc1	none
FC(F)(F)c1cc(Cl)c2nc(-c3ccccc3)c(Cc3cccc(Cl)c3)n2c1	CCHF vOTU inh 31 (no result: PfHsp40 rescue, Y pestis TopoI, BJeLR viability, PrP 5UTR inh)
COc1ccc(CCN2CCC(CN3C(=S)NC[C@@H]3Cc3ccccc3)CC2)cc1OC	none (no result: PfHsp40 rescue, Y pestis TopoI, BJeLR viability, PrP 5UTR inh)
C=C(C)Cc1c(C)c(C#N)c2[nH]c3ccccc3n2c1=O	PfHsp40 rescue 131

High-throughput results (PubChem)
